# High-throughput results: PubChem, National Center for Advancing Translational Sciences (NCATS)
# Sm TGR inh = S. mansoni TGR enzyme inhibition; 3% of 360,000 active; Potency, µM (top dose mostly 114 µM), usual class: inhibitors; purified TGR, DTNB reduction, TNB absorbance 405 nm; Q962Y6; further: nearly all actives have a fitted effect of over 60% in size
#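 First, TGR (20 nM dispensed) and NADPH were mixed with compound. Second, a 15 min room-temperature incubation followed. Third, further NADPH and then DTNB were added to start the reaction. Finally, TNB absorbance was monitored kinetically.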
# NS1 inh = influenza NS1 inhibition; 0.4% of 270,000 active; AID 2326; Potency, µM (top dose mostly 46.1 µM); calls by dose curve; further: actives are rising curves; nearly all actives have a fitted effect of over 50% in size
#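 S. cerevisiae expressing influenza A NS1, grown in glucose, washed, then diluted 1:100 into pH 6.0 -URA galactose medium with 23 nl compound. Growth recovery read as OD600; NS1-free strain serves as control.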
# Pf growth 96h = P. falciparum growth inhibition at 96 hours. P. falciparum luciferase reporter growth, 96 h. Potency, µM (top dose mostly 28.7 µM), actives largely listed as inhibitors. 6.9% of 320,000 active. AID 504834
#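 Infected RBCs, 2% Hct / 0.05% parasitemia final; luciferase-reporter P. falciparum; cpd 96 h, 37 C, 5% CO2; luciferase detection reagent; luminescence.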
# AMA1 RON2 block = disrupts binding of P. falciparum AMA1 to RON2; Potency, µM (top dose mostly 58.2 µM), hits mostly inhibitors; AlphaScreen AMA1-biotinylated RON2 peptide binding; 0.2% of 360,000 active; AID 720542; further: nearly all actives have a fitted effect of over 45% in size
#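 AMA1 (3D7) with his tag at 25 nM final met compounds first, then biotinylated RON2 peptide at 25 nM; detection used donor plus acceptor beads, 10 µg/mL apiece, read by AlphaScreen after 30 min at room temperature.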
# Pf growth 48h = inhibits P. falciparum growth in the first generation, 48 h; 5.9% of 310,000 active; Potency, µM (highest dose often 28.7 µM), hits mostly inhibitors; P. falciparum luciferase growth in erythrocytes, 48 h; AID 504832
#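 Firefly luciferase activity from engineered P. falciparum reports growth; inhibitors lower the luminescent signal. Cultures contained 2% hematocrit erythrocytes at 0.1% final parasitemia.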
# Numbers stand for hits; i = inactive; ? = inconclusive; nt = no result given; [ ] = remark or other dose. Only some compounds are listed: those with a hit (about 11% of all), similar ones and a draw of the others. Unless noted, the call rests on the fitted dose curve; in most records, active means well fitted curve in the direction sought with a large enough effect; inconclusive means small, poorly fitted or top-dose-only effect, or another doubt; inactive means no such curve, though single readings can be large; an effect the other way counts as inactive or inconclusive.
SMILES,Sm TGR inh,NS1 inh,Pf growth 96h,AMA1 RON2 block,Pf growth 48h
C[C@@H]1CN([C@H](C)CO)S(=O)(=O)c2ccc(Br)cc2O[C@H]1CN(C)C(=O)C1CCCCC1,nt,nt,nt,i,nt
Cc1nn(-c2c(Cl)cc(Cl)cc2Cl)c(=O)c2ccccc12,i,i,13µM,i,nt
COc1ccc(N2C(=O)C3C(C2=O)C(C(=O)c2ccc(Cl)cc2)N2CCCC32)cc1 (centres undefined),25µM,i,?,i,?
COc1ccc(NC(=O)CCS(=O)(=O)c2ccc(Br)s2)cc1,i,i,i,i,i
CCCc1ccc(C(=O)Cn2nc(C(=O)O)c3ccccc3c2=O)cc1,i,nt,?,i,?
O=C(Nc1ccccc1)C1C2CCCCC21 (centres undefined),i,i,i,i,i
O=C(NCCCn1ccnc1)c1cc(-c2cccnc2)nc2ccc(Br)cc12,i,i,1.5µM,i,12µM
COc1ccc(C(CCNCc2ccc(F)cc2)c2ccc(F)cc2)cc1 (centres undefined),i,i,?,i,4.7µM
CNC(=O)C1CCN(Cc2cc3ccccc3n2Cc2cccc(C)c2)CC1,i,nt,nt,nt,nt
Cn1nnnc1Sc1ncnc2scc(-c3ccc(F)cc3)c12,i,i,?,i,i
CCCCNc1c(-c2ccc(SC(C)CC)cc2)nc2cnccn12 (centres undefined),nt,nt,nt,i,nt
CC(C)(C)c1cc(C(c2cccnc2)N2CCN(CCO)CC2)cc(C(C)(C)C)c1O (centres undefined),0.45µM,i,i,?,nt
Cc1cccc(CN2CCC(C(N)=O)CC2)c1,i,i,?,i,nt
Cc1ccccc1NC(=O)c1c(C)nc(SCC(=O)OCc2ccccc2)c(C#N)c1-c1ccc(F)cc1,i,i,?,i,13.1µM
CC(NC(=O)c1cc2c(=O)n3ccccc3nc2n(CC2CCCO2)c1=N)c1ccccc1 (centres undefined),i,i,i,i,13µM
CC(O)C1CCC2C3CCC4CC(O)CCC4(C)C3CCC12C (centres undefined),nt,nt,?,nt,i
O=[N+]([O-])c1ccc(Oc2ccc(F)cc2)c2ccncc12,i,i,nt,i,9.3µM
Cc1nn(C(C)C(=O)O)c(=O)c2ccccc12 (centres undefined),i,i,9.28µM,i,i
O=C(c1ccc(F)cc1)N1CCN2C(=O)c3ccccc3C12c1ccc(Cl)cc1 (centres undefined),i,i,5.2µM,i,13µM
CCOC(=O)CCc1c(C)nc(SCCN2CCCC2)c(C#N)c1C,i,i,5.2µM,i,?
CCOC(=O)c1ccc(NC(=S)N(CCCN2CCN(CC)CC2)Cc2cccs2)cc1,i,?,i,i,8.3µM
COc1ccccc1/C=C/C(=O)c1ccccc1,?,i,i,i,i
CCOC(=O)N1CCN(C(=O)CSc2nnc(-c3cc(OC)cc(OC)c3)o2)CC1,i,i,?,i,i
Cc1c(C(=O)Nc2c(N)nc(SCC(=O)NCC3CCCO3)[nH]c2=O)cccc1[N+](=O)[O-] (centres undefined),i,i,i,i,i
Cc1ccccc1Nc1nc(N)nc(COC(=O)/C=C/c2ccco2)n1,12.6µM,nt,i,i,i
SMILES,Sm TGR inh,NS1 inh,Pf growth 96h,AMA1 RON2 block,Pf growth 48h
Cn1c(=O)c(NC2CCCCC2)c2c3c(cccc31)C(=O)c1ccccc1-2,i,i,i,i,13µM
Cn1ncc([N+](=O)[O-])c1C(=O)Nc1ccc(C2CCCCC2)cc1,i,nt,?,i,i
O=C1CSC(=Nc2ccc(O)cc2)N1,i,i,i,i,i[0.00184 µM]
O=C1CSC(=S)N1/N=C/c1cc(Br)c(O)c(Br)c1,20µM,i,?,i,i
Cc1ccc(/C=[N+](\[O-])c2ccc(N(C)C)cc2)c2nsnc12,28µM,nt,i,25µM,i
O=C(NN1CCN(Cc2ccccc2)CC1)c1ccc(N2CCOCC2)c([N+](=O)[O-])c1,i,nt,i,i,i
Cc1nc2ccccn2c1C(=O)NC1CCCc2ccccc21 (centres undefined),i,i,?,i,9.28µM
O=C(O)CSc1nnc(-c2ccc(Cl)cc2)n1-c1ccccc1,i,i,9.28µM,nt,i
COc1cc(/C=N/N2C(=O)CSC2=S)ccc1O,5.6µM,i,i,i,nt
O=C(CCNc1cccc(Cl)c1)c1cccs1,5.6µM,i,i,i,i
C#Cc1ccc([C@@H]2C=C(C(=O)N3CCN(Cc4ccc5c(c4)OCO5)CC3)O[C@H](OCC)[C@H]2CCCO)cc1,i,i,i,i,i
Cc1cc(C(=O)OCC(=O)NC2CCCC(C)C2C)c(C)o1 (centres undefined),nt,nt,nt,i,nt
